Test results published in PubChem BioAssay.
Inconclusive results are not listed. Activity calls are given as the source filed them. Unless noted, no stated cut-off is given here; in the data, active means inhibition above about 80%; inactive means the rest.

Columns and labels:
[1] = viability loss in pontine glioma line – cell-based, SU-DIPG-XXV, MIPE5.0, CellTiter-Glo, qHTS, dose response (AID 1347065; cut-off not given, nearly all actives have AC50 up to about 26 µM;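 further: cells exposed to compound for 48 hours before ATP readout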); details: CellTiter-Glo ATP luminescence
[2] = JHH-DIPG-1 glioma cell viability, MIPE5.0 library, CellTiter-Glo luminescence, qHTS (AID 1347067; cut-off not given, nearly all actives have AC50 up to about 26 µM;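 further: cells exposed to compound for 48 hours before readout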); details: JHH-DIPG-1 glioma viability, CellTiter-Glo ATP luminescence
[3] = SU-DIPG-XXV glioma cell viability, MIPE5.0 library, qHTS (AID 1347068; cut-off not given, nearly all actives have IC50 up to about 30 µM)
[4] = LFS_MB_P medulloblastoma growth inhibition, cell-based, chromothripsis tumors, cisplatin or BGB combos (AID 1671449); details: LFS_MB_P medulloblastoma cells;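 further: cells exposed for 96 hours; 0% = vehicle DMSO and 100% = killing by high DMSO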
[5] = HDN33 neuroblastoma growth inhibition, cell-based, chromothripsis tumors, cisplatin or BGB combos (AID 1671450); details: HDN33 neuroblastoma cells, stronger effect = higher value;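 further: cells exposed to compound for four days; 0% = vehicle DMSO and 100% = cell killing by high DMSO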
[6] = ICB984 medulloblastoma cell growth inhibition, synergistic combos for chromothripsis tumors, cisplatin or BGB combos (AID 1671451; call rule not given here;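 further: cells exposed for 96 hours before readout; 0% = vehicle DMSO and 100% = killing by high DMSO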); details: ICB984 medulloblastoma cells, drug combinations, stronger effect = higher value
[7] = LFS_MB_1R medulloblastoma cell growth inhibition, synergistic combos for chromothripsis tumors, cisplatin or BGB combos (AID 1671452); details: LFS_MB_1R medulloblastoma cells, stronger effect = higher value;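 further: cells exposed for 96 hours before readout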
[8] = HTB85 osteosarcoma cell growth inhibition, synergistic combos for chromothripsis tumors, BGB or cisplatin IC20 combos (AID 1671453); details: HTB85 osteosarcoma cells, drug combinations, stronger effect = higher value;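 further: cells exposed for 96 hours before readout; 0% = vehicle DMSO and 100% = high DMSO killing control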
[9] = CRL2098 osteosarcoma cell growth inhibition, synergistic combos for chromothripsis tumors, BGB or cisplatin IC20 combos (AID 1671454); details: CRL2098 osteosarcoma cells, drug combinations, stronger effect = higher value;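 further: cells exposed for 96 h before readout; 0% = vehicle DMSO and 100% = killing by high DMSO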
[10] = HD-MB03 medulloblastoma cell growth inhibition, synergistic combos for chromothripsis tumors, BGB or cisplatin IC20 combos (AID 1671455; in the data active means inhibition above about 83%;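 further: 0% = vehicle DMSO and 100% = high DMSO as cytotoxic control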); details: HD-MB03 medulloblastoma cells, stronger effect = higher value
[11] = UWB1.289 ovarian carcinoma cell growth inhibition, synergistic combos for chromothripsis tumors, BGB or cisplatin combos (AID 1671456); details: UWB1.289 ovarian carcinoma cells, stronger effect = higher value;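 further: cells exposed to compound for four days; 0% = vehicle DMSO and 100% = killing by high DMSO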
[12] = LFS_MB_2R medulloblastoma cell growth inhibition, synergistic combos for chromothripsis tumors, cisplatin combos (AID 1671457); details: LFS_MB_2R medulloblastoma cells, stronger effect = higher value;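 further: cells exposed to compound for four days before readout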
[13] = MDA-MB-436 breast carcinoma cell growth inhibition, synergistic combos for chromothripsis tumors, BGB or cisplatin combos (AID 1671458; call rule not given here;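 further: cells exposed for 96 hours; 0% = vehicle DMSO and 100% = killing by high DMSO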); details: MDA-MB-436 breast carcinoma growth inhibition, drug combinations, stronger effect = higher value
[14] = UWB1.289_BRCA1 ovarian cancer growth, cell-based, BGB or cisplatin combinations (AID 1671459); details: UWB1.289 BRCA1 ovarian carcinoma, drug combinations, stronger effect = higher value
[15] = human astrocyte viability loss, single and combined drugs, cytotoxicity control for chromothriptic childhood tumor combination screen, cell-based, BGB or cisplatin IC20 combos (AID 1671460); details: Human astrocytes, drug combinations, stronger effect = higher value;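 further: cells exposed to compounds for 96 hours before viability readout; 0% = vehicle and 100% = killing control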
[16] = growth inhibition of BT084 medulloblastoma cells, cell-based, ICGC_MB145, cisplatin and BGB IC40 combos (AID 1671461); details: drug combinations, stronger effect = higher value;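 further: cells exposed to drugs for 96 hours; 0% = vehicle DMSO and 100% = high DMSO full killing control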
[17] = growth inhibition of RCMB18 medulloblastoma cells, cell-based, cisplatin and BGB IC40 combos (AID 1671462); details: stronger effect = higher value;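 further: cells exposed to compound for four days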
[18] = growth inhibition of CRL1545 osteosarcoma cells, cell-based, cisplatin and BGB IC20 combos (AID 1671464); details: stronger effect = higher value;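 further: cells exposed to compound for 96 hours before readout; 0% = vehicle DMSO and 100% = high DMSO killing control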
[19] = measured here: combination with BGB IC40, at 0.05 µM
[20] = measured here: with BGB IC20 combination, at 0.5 µM
[21] = measured here: with cisplatin IC20 combination, at 0.5 µM
[22] = measured here: combination with cisplatin, at 0.5 µM
[23] = measured here: combination with cisplatin, at 5 µM

C[C@]12CCCN1CC1=NNC(=O)c3cc(F)cc4[nH]c2c1c34
AC50 [1]: 18.6 µM (active)
outcome [2]: inactive
outcome [3]: inactive
inhibition ([4]; at 0.5 µM, stronger effect = higher value): -13.4% (inactive)
inhibition ([4]; measured here: combination with BGB IC20, at 0.005 µM): -16.8%
inhibition ([4]; measured here: combination with BGB IC40, at 0.005 µM): -28.9%
inhibition [4, 19]: -3.06%
inhibition ([4]; measured here: combination with cisplatin, at 0.5 µM, stronger effect = higher value): -13.1%
inhibition ([4]; measured here: combination with cisplatin, at 5 µM, stronger effect = higher value): -44.5%
inhibition ([5]; BGB combo, at 5 µM): 6.78%
inhibition ([5]; at 0.5 µM): 9.23% (inactive)
inhibition ([5]; cisplatin combo, at 5 µM): 35.8%
inhibition [5, 20]: 6.38%
inhibition [5, 21]: -0.356%
inhibition ([5]; single agent, at 5 µM): 20.9%
inhibition ([6]; BGB IC20 combo, at 0.005 µM): -2.46%
inhibition ([6]; BGB IC40 combo, at 0.005 µM): -21.8%
inhibition ([6]; BGB IC40 combo, at 0.05 µM): -22.5%
inhibition ([6]; at 0.5 µM): -38.3% (inactive)
inhibition ([6]; cisplatin combo, at 0.05 µM): -27.3%
inhibition ([6]; cisplatin combo, at 0.5 µM): -41.3%
inhibition ([6]; cisplatin combo, at 5 µM): -0.499%
inhibition ([6]; measured here: 5 uM single agent, at 5 µM): -4.83%
inhibition ([7]; at 0.5 µM): -20.6% (inactive)
inhibition [7, 19]: 7.39%
inhibition [7, 22]: -14%
inhibition [7, 23]: 1.25%
inhibition ([8]; at 0.5 µM): 2.64% (inactive)
inhibition ([8]; measured here: with BGB IC20, at 0.5 µM): -13.5%
inhibition ([8]; measured here: with BGB IC20, at 5 µM): 4.08%
inhibition ([8]; measured here: with cisplatin IC20, at 0.5 µM): 10.2%
inhibition ([8]; measured here: with cisplatin IC20, at 5 µM): 21.1%
inhibition ([8]; single agent, at 5 µM): 23.4%
inhibition ([9]; at 0.5 µM): -35.2% (inactive)
inhibition ([9]; measured here: combination with BGB at IC20, at 0.5 µM): 1.29%
inhibition ([9]; measured here: combination with cisplatin at IC20, at 0.5 µM): -26.6%
inhibition ([10]; at 0.5 µM): -2.5% (inactive)
inhibition ([10]; measured here: combo with BGB at IC20, at 0.5 µM): -14.3%
inhibition ([10]; measured here: combo with cisplatin at IC20, at 0.5 µM): 6.94%
inhibition ([11]; at 0.5 µM): -3.02% (inactive)
inhibition ([11]; measured here: inhibition with BGB combination, at 0.05 µM): -15.4%
inhibition ([11]; measured here: inhibition with cisplatin combination, at 0.05 µM): -2.14%
inhibition ([12]; at 0.5 µM): -20.2% (inactive)
inhibition [12, 22]: -18.1%
inhibition [12, 23]: -24.5%
inhibition ([13]; at 0.5 µM): 3.1% (inactive)
inhibition ([13]; measured here: BGB combination, at 0.5 µM): -13.3%
inhibition ([13]; measured here: BGB combination, at 5 µM): -31.4%
inhibition ([13]; measured here: cisplatin combination, at 0.5 µM): 5.47%
inhibition ([13]; measured here: cisplatin combination, at 5 µM): 22.8%
inhibition ([14]; BGB combination, concentration series, at 5 µM): -3.19%
inhibition ([14]; at 0.5 µM): 2.39% (inactive)
inhibition ([14]; cisplatin combination, concentration series, at 5 µM): 5.42%
inhibition ([15]; at 0.5 µM): 14.9% (inactive)
inhibition ([15]; measured here: combo with BGB IC20, at 0.5 µM): 12%
inhibition ([15]; measured here: combo with cisplatin IC20, at 0.5 µM): 13.1%
inhibition ([16]; at 0.5 µM): -23% (inactive)
inhibition ([16]; cisplatin combination, at 0.5 µM): -25.6%
inhibition ([16]; cisplatin combination, at 5 µM): -25.6%
inhibition ([16]; measured here: BGB IC40 combination 0.05 uM, at 0.05 µM): -29%
inhibition ([16]; single agent, at 5 µM): -12.6%
inhibition ([17]; at 0.5 µM): -18.5% (inactive)
inhibition ([17]; cisplatin combo, at 5 µM): 3.33%
inhibition ([17]; measured here: BGB IC40 combination, at 0.05 µM): -15.1%
inhibition [17, 22]: -6.38%
inhibition ([17]; single agent, at 5 µM): -28.1%
inhibition ([18]; at 0.5 µM): 7.98% (inactive)
inhibition [18, 20]: -8.07%
inhibition [18, 21]: 16%
inhibition ([18]; single agent, at 0.05 µM): 13.9%
inhibition ([18]; single agent, at 5 µM): 35%
